Values joined by “and” are separate entries in the source; they are usually repeats but may differ in a detail not shown here. Identical values can stand only once. Counter-ions that a name gives are not always drawn. ± gives the standard deviation of the averaged measurements. Whole data set: some 3,100 compounds, median “mean cytoplasmic OPP incorporation (global translation) relative to DMSO” near 100, cut for the lowest 2% near 56. Only a selection was taken, and the lowest values are over-represented in it overall.
The molecules below were run on U2OS (assay: mean cytoplasmic OPP incorporation (global translation) relative to DMSO (% of DMSO); higher = more protein synthesis). Conditions: 10 µM; 24 h.
Protocol: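 Primary image-based screen in U2OS cells: compounds at 10 uM for 24 h, then a 1 h o-propargyl-puromycin (OPP) pulse, click labelling, and high-throughput microscopy. Mean cytoplasmic OPP intensity and nuclei count were normalised to DMSO wells within each plate (DMSO = 100) and averaged over triplicate plates.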
For `CC(C)C(=O)SCCCCCCC(=O)Nc1nc(-c2ccccc2)cs1`, the “mean cytoplasmic OPP incorporation” value was 117.
In the case of `CCCCCCN(CCCCCC)C(=O)Cc1c(-c2ccc(Cl)cc2)[nH]c2ccc(Cl)cc12`, the “mean cytoplasmic OPP incorporation” value is reported as 104.
`Cc1ccc(CC2(O)CCN(CCOc3ccc(O)cc3)CC2)cc1` was tested, and the “mean cytoplasmic OPP incorporation” value was 108.
For `COc1cc(C#N)ccc1S(=O)(=O)Nc1ccc2c(c1)cc(C)c(=O)n2C`, the “mean cytoplasmic OPP incorporation” value was 109.
For `COc1ccc(CCN(C)CCCOc2ccc(S(=O)(=O)c3c(C(C)C)c4ccccc4n3C)cc2)cc1OC`, the “mean cytoplasmic OPP incorporation” value was 110.
For `Clc1cc2c(NC3CCCC3)nnc(-c3ccncc3)c2cc1Cl`, the “mean cytoplasmic OPP incorporation” value was 114.
With `Cc1cnc(Nc2ccc(OCCN3CCCC3)cc2)nc1Nc1cccc(S(=O)(=O)NC(C)(C)C)c1` the “mean cytoplasmic OPP incorporation” value was 82.6 and 66.4.
For `CCN(CC)CCOc1ccc(Nc2ncc3cc(-c4c(Cl)cccc4Cl)c(=O)n(C)c3n2)cc1`, the “mean cytoplasmic OPP incorporation” value was 53.6.
For `CSc1cccc(Nc2ncc3cc(-c4c(Cl)cccc4Cl)c(=O)n(C)c3n2)c1`, the “mean cytoplasmic OPP incorporation” value was 116.
For `Cc1ccc(S(=O)(=O)C=CC#N)cc1`, the “mean cytoplasmic OPP incorporation” value was 65.3.
`O=C1Nc2ccc(-c3cccnc3)cc2/C1=C/c1ccc[nH]1` [JAK3 Inhibitor VI] was tested, and the “mean cytoplasmic OPP incorporation” value was 90.
In the case of `N=C(N)c1ccc(N2CCN(C3CCN(CC(=O)O)CC3)CC2)cc1`, the “mean cytoplasmic OPP incorporation” value is reported as 99.3.
In the case of `NC[C@H]1CC[C@H](C(=O)O)CC1` [Tranexamic acid], the “mean cytoplasmic OPP incorporation” value is reported as 47.
With `NCC1CCC(C(=O)N[C@@H](Cc2ccccc2)C(=O)Nc2ccc(CC(=O)O)cc2)CC1` (some centres not stated) the “mean cytoplasmic OPP incorporation” value was 97.5.
With `CC1(C)CCC(C)(C)c2cc(C(=O)Nc3ccc(C(=O)O)cc3)ccc21` the “mean cytoplasmic OPP incorporation” value was 105 and 99.6.
In the case of `CN(CCc1ccc(Cl)c(Cl)c1)CC(O)COc1ccc(NS(C)(=O)=O)cc1` (configuration not stated), the “mean cytoplasmic OPP incorporation” value is reported as 102 and 107.
With `N#Cc1ccc(NC(=O)Nc2ccccc2Br)c2n[nH]nc12` the “mean cytoplasmic OPP incorporation” value was 104.
`CC(C)CC(=O)Nc1n[nH]c2c1CN(C(=O)C1CCN(C)CC1)C2(C)C` was tested, and the “mean cytoplasmic OPP incorporation” value was 65.9.
For `Cc1nc(Nc2n[nH]c3c2CN(C(=O)N[C@H](CN(C)C)c2ccccc2)C3(C)C)c2sccc2n1`, the “mean cytoplasmic OPP incorporation” value was 45.5.
In the case of `CSc1nc(NC2CCCC2)c([N+](=O)[O-])c(NC2CCCC2)n1`, the “mean cytoplasmic OPP incorporation” value is reported as 101.
For `COC(C)(C)CCCC(C)C/C=C/C(C)=C/C(=O)O` (configuration not stated) [Methoprene acid], the “mean cytoplasmic OPP incorporation” value was 99.2.
With `CC(=O)OCOC(c1cc([N+](=O)[O-])ccc1Oc1ccc(Br)cc1)P(=O)(OCOC(C)=O)OCOC(C)=O` (configuration not stated) the “mean cytoplasmic OPP incorporation” value was 101.
`CC(C)N1Cc2cc(S(C)(=O)=O)ccc2N(CCN2CC=C(c3c[nH]c4cc(F)ccc34)CC2)S1(=O)=O` was tested, and the “mean cytoplasmic OPP incorporation” value was 106.
For `COCC(=O)O[C@]1(CCN(C)CCCc2nc3ccccc3[nH]2)CCc2cc(F)ccc2[C@@H]1C(C)C` [Mibefradil dihydrochloride], the “mean cytoplasmic OPP incorporation” value was 116.
For `CC(C)[C@H]1c2ccc(F)cc2CC[C@@]1(CCN(C)CCCc1nc2ccccc2[nH]1)OC(=O)C1CC1` [NNC 55-0396 dihydrochloride], the “mean cytoplasmic OPP incorporation” value was 55.5.
With `N#Cc1ccc(NCCNCC(=O)N2CCC[C@H]2C#N)nc1` [NVP DPP 728 dihydrochloride] the “mean cytoplasmic OPP incorporation” value was 90.3.
With `COc1ccc(CCN(C)CCCN2CCc3cc(OC)c(OC)cc3CC2=O)cc1OC` [Zatebradine hydrochloride] the “mean cytoplasmic OPP incorporation” value was 107.
`COc1cc(N)c(Cl)cc1C(=O)OCCCN1CCCCC1` was tested, and the “mean cytoplasmic OPP incorporation” value was 104.
In the case of `O=C(O)c1ccc(N2C(=O)C(=Cc3ccccc3)SC2=S)cc1`, the “mean cytoplasmic OPP incorporation” value is reported as 102.
For `Cc1cc(-c2ccccc2)nnc1NCCN1CCOCC1` [Minaprine dihydrochloride], the “mean cytoplasmic OPP incorporation” value was 99.4.
In the case of `O=C1C(Cl)=C(NCCN2CCOCC2)C(=O)c2ncccc21`, the “mean cytoplasmic OPP incorporation” value is reported as 31.
In the case of `O=C(NCCN1CCOCC1)c1ccc(Cl)cc1` [Moclobemide], the “mean cytoplasmic OPP incorporation” value is reported as 91.9.
For `Cl/C(=C\n1cncn1)c1ccc(Cl)cc1Cl` [Loreclezole hydrochloride], the “mean cytoplasmic OPP incorporation” value was 98.7.
For `Cc1oc(S(=O)(=O)N2CCCCC2)cc1NC(=O)Nc1ccccc1`, the “mean cytoplasmic OPP incorporation” value was 102.
For `Cc1cn(CCN2CCN(c3ccccc3-c3cc(C#N)cc(C(=O)NCCCN4CCCC4)c3)CC2)c2ccccc12`, the “mean cytoplasmic OPP incorporation” value was 30.6.
For `O=C(NCCCCN1CCN(c2cccc(Cl)c2Cl)CC1)c1ccc2c(c1)Cc1ccccc1-2`, the “mean cytoplasmic OPP incorporation” value was 107.
For `COc1ccccc1N1CCN(CCCCNC(=O)c2ccc3ccccc3c2)CC1`, the “mean cytoplasmic OPP incorporation” value was 112.
For `CC(C)=CCC/C(C)=C/CC/C(C)=C/CSCC(=O)O` [Farnesylthioacetic acid], the “mean cytoplasmic OPP incorporation” value was 96.1.
With `CSCC[C@H](NC=O)C(=O)N[C@@H](CC(=O)O)C(=O)NCC(=O)N[C@@H](CS)C(=O)N[C@@H](CCC(=O)O)C(=O)N[C@@H](CC(C)C)C(=O)O` the “mean cytoplasmic OPP incorporation” value was 103.
For `CC(=O)N1CCN(C)CC1` [1-Acetyl-4-methylpiperazine hydrochloride], the “mean cytoplasmic OPP incorporation” value was 99.1.
`Cc1ccc([N+](=O)[O-])cc1S(=O)(=O)N(C)C` was tested, and the “mean cytoplasmic OPP incorporation” value was 94.1.
`Cc1ccc([N+](=O)[O-])cc1S(=O)(=O)N(C)/N=C/c1cnc2ccc(Br)cn12` was tested, and the “mean cytoplasmic OPP incorporation” value was 44.3.
For `Cn1cccc1/C=C1\C(=O)NC(=O)c2ccccc21`, the “mean cytoplasmic OPP incorporation” value was 89.4.
With `Cc1cc(Nc2ncc(Cl)c(Nc3ccccc3S(=O)(=O)C(C)C)n2)c(OC(C)C)cc1C1CCNCC1` [Ceritinib (LDK378)] the “mean cytoplasmic OPP incorporation” value was 25.4.
In the case of `CC(C)Oc1cc(Nc2nc(N[C@@H](C)c3ccc(F)cn3)ncc2Cl)n[nH]1`, the “mean cytoplasmic OPP incorporation” value is reported as 110.
`O=C1c2ccccc2C(=O)c2c1ccc(O)c2O` [Alizarin] was tested, and the “mean cytoplasmic OPP incorporation” value was 106.
In the case of `O=C1C(SCCO)=C(SCCO)C(=O)c2ccccc21`, the “mean cytoplasmic OPP incorporation” value is reported as 71.3 and 55.3.
`O=C1c2ccccc2-c2nc3nonc3nc21` was tested, and the “mean cytoplasmic OPP incorporation” value was 81.3.
With `O=[N+]([O-])c1ccc(Oc2ccc(Br)cc2)c(C(O)P(=O)(O)O)c1` (configuration not stated) the “mean cytoplasmic OPP incorporation” value was 95.9.
In the case of `COC(=O)C(Cc1ccc(OCCn2c(=O)sc3cc(C(=O)c4ccccc4)ccc32)cc1)C(=O)OC`, the “mean cytoplasmic OPP incorporation” value is reported as 105.
`CC(=O)OC[C@H]1O[C@@H]([S-])[C@H](OC(C)=O)[C@@H](OC(C)=O)[C@@H]1OC(C)=O.CCP(CC)CC.[Au+]` [Auranofin] was tested, and the “mean cytoplasmic OPP incorporation” value was 10.4.
With `CCCCc1nc2ccn(Cc3cccs3)c(=O)c2n1Cc1ccc(-c2ccccc2-c2nn[nH]n2)cc1` the “mean cytoplasmic OPP incorporation” value was 104.
`COc1cc(-c2cn(C)c(=O)c3cnccc23)c(OC)cc1CN(C)C` was tested, and the “mean cytoplasmic OPP incorporation” value was 95.8.
With `c1ccc(-c2n[nH]c3c2oc2ccccc23)cc1` the “mean cytoplasmic OPP incorporation” value was 87.3.
With `O=C1NC(=O)/C(=C/c2ccc3nccc(-c4ccncc4)c3c2)S1` the “mean cytoplasmic OPP incorporation” value was 90.1.
With `O=C1NCCc2[nH]c(-c3ccncc3)cc21` the “mean cytoplasmic OPP incorporation” value was 49.9 ± 13.
`Cc1[nH]c(=O)c(C#N)cc1-c1ccncc1` [Milrinone] was tested, and the “mean cytoplasmic OPP incorporation” value was 94.4.

— the supplement of paper PMC8183993
